Experimental data taken from PubChem BioAssay.
Active and inactive are the calls of the source. Unless noted, how the calls were made is not given here.

How the values were obtained:
[1] = compounds binding Alexa647 anti-His antibody – biochemical, small-molecule microarray, 635 nm fluorescence, artefact control for SMM control protein annotation, primary screen (AID 1128); conditions: higher = more signal;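 further: score merges feature fluorescence with signal-to-noise for each printed compound spot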
[2] = test system: Human papillomavirus type 1a E7 protein (residues 1-88); experiment: HPV1a E7 small-molecule binders, primary screen, biochemical, small-molecule microarray, residues 1-88, 635 nm (AID 1129); conditions: small-molecule microarray binding, fluorescence 635 nm; higher = more signal
[3] = target: Focal adhesion kinase 1 (Homo sapiens) (UniProt Q05397); experiment: PTK2 protein binding on printed compound slides – biochemical, small-molecule microarray, 635/667 nm fluorescence, BSA, DTT, primary screen (AID 1130); conditions: 635 nm fluorescence, higher = more signal;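 further: composite of spot emission at 667 nm and signal to noise over triplicate slides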
[4] = test system: Fibrinogen (Alexa647-labelled); experiment: Alexa647-fibrinogen binding to printed small molecules – biochemical, small-molecule microarray, 635/667 nm fluorescence, artefact control for SMM control-protein annotation, profiling panel (AID 1131); conditions: fibrinogen-A647 binding fluorescence, higher = more signal;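 further: z-score merges 667 nm fluorescence with per-spot signal-to-noise over triplicate slides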
[5] = target: Follistatin (Homo sapiens) (UniProt P19883); experiment: FST protein binding to printed compounds – biochemical, small-molecule microarray, 635/667 nm fluorescence, primary screen (AID 1132); conditions: 635 nm fluorescence, higher = more signal
[6] = target: Fibroblast growth factor 2 (Homo sapiens) (UniProt P09038); experiment: basic fibroblast growth factor binding to printed compounds – biochemical, small-molecule microarray, 635/667 nm fluorescence, primary screen (AID 1133); conditions: FGF2, fluorescence 635/667, higher = more signal
[7] = JC-1 mitochondrial potential readout, lung cancer cells – cell-based, A549, JC-1 fluorescence, basal, 24 h, 100 nL, profiling panel (AID 1138); conditions: higher = more signal;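 further: A549 lung adenocarcinoma cells under basal conditions with no added stimulus; test concentration not given here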
Lefty1 = Lefty1 protein binding to printed compounds – biochemical, small-molecule microarray, 635/667 nm fluorescence, primary screen (AID 1139); conditions: fluorescence 635/667, higher = more signal
[8] = test system: wheat germ agglutinin (Triticum aestivum), Alexa647-labelled; experiment: Alexa647-WGA lectin binding to printed small molecules – biochemical, small-molecule microarray, 635/667 nm fluorescence, artefact control for SMM control-protein annotation, profiling panel (AID 1140); conditions: WGA-A647 binding, 635 nm fluorescence, higher = more signal;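 further: score merges 667 nm feature emission with signal to noise over triplicate slides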
[9] = target: Luciferin 4-monooxygenase (Photinus pyralis) (UniProt P08659); experiment: inhibition of purified Photinus pyralis luciferase – biochemical, luminescence, purified enzyme, 2006 set, primary screen (AID 1141); conditions: purified firefly luciferase, SteadyGlo luminescence, 30 min; higher = more signal, called active from +8 up or from −8 down;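 further: cell-free assay with purified firefly luciferase at 100 ng per well in PBS; test concentration not given here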
[10] = test system: Wnt5a (protein binding on small-molecule microarray); experiment: small molecules binding Wnt5a protein – biophysical, small-molecule microarray, 635/667 nm fluorescence, primary screen (AID 1142); conditions: 635 nm fluorescence, higher = more signal;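 further: fluorescence read at 667 nm with signal to noise per printed feature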
[11] = ATP-based viability of Huh7 replicon cells – cell-based, CellTiter-Glo luminescence, basal, 48 h, cytotoxicity control for HCV replication inhibitor project, primary screen (AID 1143); conditions: higher = more signal, called active from +8 up or from −8 down;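 further: Huh7 hepatoma cells carrying a hepatitis C replication reporter with no stimulus; test concentration not given here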
[12] = Pseudomonas biofilm growth suppression – PAO1 strain, BacTiter-Glo luminescence, LB-PBS, primary screen (AID 1144); conditions: P. aeruginosa PAO1 biofilm, 12 h, higher = more signal
[13] = basal CRE-LacZ reporter activity in PC12 – cell-based, unstimulated, primary screen (AID 1145); conditions: no forskolin, luminescence, 4.5 h, higher = more signal, called active from +8 up or from −8 down
[14] = forskolin-driven CRE-LacZ activity in PC12 – cell-based, CRE-LacZ reporter, forskolin-stimulated, primary screen (AID 1146); conditions: luminescence, 4.5 h, higher = more signal, called active from +8 up or from −8 down;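 further: PC12 cells with 6xCRE LacZ reporter stimulated by forskolin 10 µM; beta-galactosidase reporter signal reflecting CREB driven transcription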
[15] = target: Streptavidin (Streptomyces avidinii) (UniProt P22629); experiment: compounds binding control protein streptavidin – biophysical, small-molecule microarray, 635/667 nm fluorescence, artefact control for SMM compound annotation, primary screen (AID 1147); conditions: higher = more signal;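 further: signal reflects streptavidin binding to arrayed compounds as a control protein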
[16] = probe aInhba binding on compound microarray – biochemical, small-molecule microarray, 635/667 nm fluorescence, primary screen (AID 1148); conditions: higher = more signal;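 further: score merges 667nm spot fluorescence with signal-to-noise for antibody binding to printed compounds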
Torsin-1A (Homo sapiens) [17] = target: Torsin-1A (Homo sapiens) (UniProt O14656); experiment: TOR1A wild-type binding on microarray – cell lysate, small-molecule microarray, lysate, 635/667 nm, primary screen (AID 1149); conditions: COS7 hTOR1A-WT lysate, 635 nm fluorescence, higher = more signal
Torsin-1A (Homo sapiens) [18] = target: Torsin-1A (Homo sapiens) (UniProt O14656); experiment: torsin A mutant lysate binding on microarrays – cell lysate, small-molecule microarray, COS7 lysate, 635/667 nm fluorescence, primary screen (AID 1150); conditions: COS7 hTOR1A mutant lysate, 635 nm fluorescence, higher = more signal;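 further: score pools 667 nm emission and signal to noise measuring lysate protein binding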
[19] = test system: Sonic hedgehog protein (Shh); experiment: Sonic hedgehog microarray binding compounds – biochemical, small-molecule microarray, 635/667 nm fluorescence, primary screen (AID 1151); conditions: 635 nm fluorescence, higher = more signal;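 further: Shh protein binding to compounds spotted on small-molecule microarray slides; score combines spot fluorescence intensity with signal-to-noise across triplicate slides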

Follistatin (Homo sapiens), sequence (P19883 whole entry, looked up): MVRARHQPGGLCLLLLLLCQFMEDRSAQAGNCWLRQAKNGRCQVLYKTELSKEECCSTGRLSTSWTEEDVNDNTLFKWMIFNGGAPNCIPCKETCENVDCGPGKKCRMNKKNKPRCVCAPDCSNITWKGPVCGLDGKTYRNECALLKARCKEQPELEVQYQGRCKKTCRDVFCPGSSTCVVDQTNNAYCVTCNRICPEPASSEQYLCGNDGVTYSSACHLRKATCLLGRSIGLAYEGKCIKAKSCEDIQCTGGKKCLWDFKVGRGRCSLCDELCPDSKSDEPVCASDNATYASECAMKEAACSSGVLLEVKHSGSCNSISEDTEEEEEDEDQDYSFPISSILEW
Focal adhesion kinase 1 (Homo sapiens), sequence (Q05397 whole entry, looked up): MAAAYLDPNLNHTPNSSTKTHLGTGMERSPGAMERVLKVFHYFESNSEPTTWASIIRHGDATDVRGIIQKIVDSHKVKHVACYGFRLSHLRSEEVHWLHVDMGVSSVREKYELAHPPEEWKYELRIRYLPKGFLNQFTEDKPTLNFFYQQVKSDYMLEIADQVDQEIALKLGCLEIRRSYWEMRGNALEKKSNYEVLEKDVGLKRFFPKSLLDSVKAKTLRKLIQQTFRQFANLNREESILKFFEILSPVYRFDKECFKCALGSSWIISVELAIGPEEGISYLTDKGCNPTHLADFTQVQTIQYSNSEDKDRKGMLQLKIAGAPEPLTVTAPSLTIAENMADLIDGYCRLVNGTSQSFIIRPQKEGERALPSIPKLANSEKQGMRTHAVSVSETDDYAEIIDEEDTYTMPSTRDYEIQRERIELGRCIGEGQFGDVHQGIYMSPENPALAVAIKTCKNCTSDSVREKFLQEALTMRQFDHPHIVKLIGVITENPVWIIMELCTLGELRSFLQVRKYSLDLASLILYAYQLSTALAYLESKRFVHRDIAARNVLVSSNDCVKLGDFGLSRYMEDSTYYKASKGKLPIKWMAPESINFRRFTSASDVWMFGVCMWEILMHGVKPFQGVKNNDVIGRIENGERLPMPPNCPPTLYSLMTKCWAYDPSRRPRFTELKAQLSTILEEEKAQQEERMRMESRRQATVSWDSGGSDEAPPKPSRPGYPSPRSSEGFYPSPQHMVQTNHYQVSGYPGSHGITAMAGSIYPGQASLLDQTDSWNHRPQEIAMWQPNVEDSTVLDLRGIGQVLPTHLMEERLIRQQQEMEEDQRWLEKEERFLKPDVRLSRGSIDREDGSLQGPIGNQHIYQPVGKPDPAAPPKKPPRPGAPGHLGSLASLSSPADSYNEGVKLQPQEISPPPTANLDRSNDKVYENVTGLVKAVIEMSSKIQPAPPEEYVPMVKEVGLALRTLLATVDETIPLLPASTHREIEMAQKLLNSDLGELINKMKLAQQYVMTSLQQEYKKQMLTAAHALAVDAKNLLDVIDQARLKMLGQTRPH
Fibroblast growth factor 2 (Homo sapiens), sequence (P09038 whole entry, looked up): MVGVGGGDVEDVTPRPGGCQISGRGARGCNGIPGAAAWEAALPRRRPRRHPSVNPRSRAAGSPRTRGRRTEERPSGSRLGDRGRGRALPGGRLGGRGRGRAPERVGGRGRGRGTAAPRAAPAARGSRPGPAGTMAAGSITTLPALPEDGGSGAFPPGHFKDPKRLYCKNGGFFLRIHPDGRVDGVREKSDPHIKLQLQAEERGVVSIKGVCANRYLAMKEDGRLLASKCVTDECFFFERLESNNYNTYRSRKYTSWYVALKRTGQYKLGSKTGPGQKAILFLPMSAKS
Streptavidin (Streptomyces avidinii), sequence (P22629 whole entry, looked up): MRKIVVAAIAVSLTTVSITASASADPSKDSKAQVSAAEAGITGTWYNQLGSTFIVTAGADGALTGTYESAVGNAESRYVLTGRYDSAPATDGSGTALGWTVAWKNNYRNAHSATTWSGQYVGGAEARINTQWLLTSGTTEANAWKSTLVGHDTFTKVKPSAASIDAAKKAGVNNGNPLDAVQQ
Torsin-1A (Homo sapiens), sequence (O14656 whole entry, looked up): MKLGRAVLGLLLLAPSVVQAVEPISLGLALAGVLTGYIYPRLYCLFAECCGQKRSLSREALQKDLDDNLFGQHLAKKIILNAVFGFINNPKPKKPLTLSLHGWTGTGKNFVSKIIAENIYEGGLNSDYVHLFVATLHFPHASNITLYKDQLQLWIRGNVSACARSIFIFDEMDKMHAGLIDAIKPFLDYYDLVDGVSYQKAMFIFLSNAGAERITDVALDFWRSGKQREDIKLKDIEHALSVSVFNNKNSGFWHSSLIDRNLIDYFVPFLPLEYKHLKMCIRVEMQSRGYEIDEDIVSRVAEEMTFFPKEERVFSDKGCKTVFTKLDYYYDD
Luciferin 4-monooxygenase (Photinus pyralis), sequence (P08659 whole entry, looked up): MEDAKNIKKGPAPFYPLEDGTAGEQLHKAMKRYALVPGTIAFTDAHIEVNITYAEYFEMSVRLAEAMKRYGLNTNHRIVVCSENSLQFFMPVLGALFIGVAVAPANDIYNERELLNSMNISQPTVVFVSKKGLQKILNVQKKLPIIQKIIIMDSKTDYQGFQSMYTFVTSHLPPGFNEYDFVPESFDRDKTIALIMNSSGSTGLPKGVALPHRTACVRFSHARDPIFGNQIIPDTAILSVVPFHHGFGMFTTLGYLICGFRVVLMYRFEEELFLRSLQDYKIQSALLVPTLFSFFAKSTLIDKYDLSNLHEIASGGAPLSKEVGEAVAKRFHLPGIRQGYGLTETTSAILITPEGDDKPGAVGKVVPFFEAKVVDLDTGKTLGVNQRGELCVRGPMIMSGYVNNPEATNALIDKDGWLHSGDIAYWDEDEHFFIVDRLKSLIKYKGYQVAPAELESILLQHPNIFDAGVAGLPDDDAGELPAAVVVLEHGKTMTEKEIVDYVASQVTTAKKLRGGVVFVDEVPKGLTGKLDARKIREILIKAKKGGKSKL

Structure (SMILES)	composite z-score [1]	composite z-score [2]	composite z-score [3]	composite z-score [4]	composite z-score [5]	composite z-score [6]	z-score [7]	composite z-score (Lefty1)	composite z-score [8]	z-score [9]	composite z-score [10]	z-score [11]	z-score [12]	z-score [13]	z-score [14]	composite z-score [15]	composite z-score [16]	composite z-score (Torsin-1A (Homo sapiens) [17])	composite z-score (Torsin-1A (Homo sapiens) [18])	composite z-score [19]
CCOC(=O)NN=C1C[C@@H](O)[C@@H](O)[C@@H]2[C@@H]3C(=O)N(CC)C(=O)[C@@H]3CC[C@H]12	0.241	-0.351	0.105	0.569	-0.408	0.0278	-0.00768	0.0358	0.195	-0.557 (inactive)	0.0375	0.383 (inactive)	0.345 (inactive)	-0.656 (inactive)	-0.628 (inactive)	0.0571	-0.252	0.399	0.441	0.0046
CCc1cc2c(nc1CC)CCN(CCC(C)=NOCC[C@@H]1C=C[C@H](OC(C)=O)[C@@H](COC(C)=O)O1)C2	0.345	-0.19	0.174	-0.0226	0.823	0.273	0.677	1.18	0.0479	0.855 (inactive)	0.257	0.0095 (inactive)	-0.0152 (inactive)	3.88 (inactive)	0.329 (inactive)	1.78	0.127	2.66	1.66	1.32
C#CCCCON=C1C[C@@H](O)[C@@H](O)[C@@H]2[C@@H]3C(=O)N(CC)C(=O)[C@@H]3CC[C@H]12	1.93	0.286	-0.442	0.636	-0.473	-0.0374	-0.27	0.162	1.07	0.0384 (inactive)	0.401	0.0934 (inactive)	0.203 (inactive)	0.252 (inactive)	0.0606 (inactive)	0.0761	-0.0986	0.259	0.937	0.275
CC(C)CN1CCc2nc(-c3ccccc3)c3c(c2C1)CO[C@@H](C)C3	0.454	1.16	0.741	0.756	0.785	0.525	0.0232	0.923	0.963	-0.628 (inactive)	0.379	-0.718 (inactive)	-0.876 (inactive)	9.42 (active)	-1.44 (inactive)	0.235	0.115	0.0937	0.571	0.421
COC(=O)CC=C[C@@H](C)[C@@H](C=NOC[C@@H](C)[C@H](OCc1ccccc1)C(C)C)NS(=O)(=O)c1ccc(C)cc1	1.82	-0.588	-0.424	-1.52	0.131	0.0249	-0.48	0.329	-1.57	0.419 (inactive)	-0.122	-0.7 (inactive)	0.904 (inactive)	2.87 (inactive)	0.447 (inactive)	-0.784	-0.29	0.331	0.0147	0.587
COC(=O)CC=C[C@@H](C)[C@@H](C=NOC[C@@H](C)[C@H](OCc1ccccc1)C(C)C)OC	1.86	-0.0858	0.0285	-0.211	0.088	0.323	-1.01	0.419	-0.307	-0.698 (inactive)	0.0814	-0.112 (inactive)	-0.0142 (inactive)	0.848 (inactive)	0.0112 (inactive)	-0.437	-0.161	0.155	-0.0103	0.359
CC[C@@H](c1ccccc1)n1c(=O)n2n(c1=O)[C@H]1[C@H](O)[C@@H]3O[C@@H]3C(=NOCc3ccccc3)[C@H]1CC2	0.274	0.0875	-0.207	0.931	0.598	0.373	-1.14	0.65	0.676	0.0145 (inactive)	0.0576	-3.91 (inactive)	0.479 (inactive)	0.248 (inactive)	0.706 (inactive)	0.347	-0.0131	0.106	0.223	1.05
CO[C@H]1COC(=O)[C@H](CCSC)NC(=O)CC=C[C@@H](C)[C@H](OC)COC(=O)[C@@H](OCc2ccccc2)C=C[C@@H]1C	0.657	0.116	-0.0918	-0.84	1.23	0.689	-1.19	1.3	-0.36	1.28 (inactive)	0.211	-1.45 (inactive)	-0.128 (inactive)	-0.0638 (inactive)	0.74 (inactive)	-0.0966	-0.101	1.78	0.732	1.9
O=C1[C@H]2[C@H]3[C@H](O)[C@H](O)CC(=NOCc4ccccc4)[C@H]3CC[C@H]2C(=O)N1C1CCCCC1	0.992	0.944	0.041	1	0.28	0.479	0.436	0.355	0.971	0.18 (inactive)	-0.0056	-1.79 (inactive)	0.415 (inactive)	0.52 (inactive)	-0.262 (inactive)	0.457	-0.0917	0.161	1.03	0.449
CC(=O)OC[C@H]1O[C@H](CC=NO[C@H](C)c2cn([C@@H]3COC[C@H]3O)nn2)C=C[C@@H]1OC(C)=O	0.606	0.179	-0.0621	0.897	0.356	0.396	-0.17	0.42	-0.0712	-0.63 (inactive)	0.104	-0.29 (inactive)	-0.745 (inactive)	-0.724 (inactive)	-0.538 (inactive)	0.182	-0.0494	-0.0469	-0.108	0.165
COC(=O)[C@H](C)NC(=O)CCC1CC(OC(=O)NCc2cccc3ccccc23)CC2(CCCC(COC(=O)NCCCN3CCCC3=O)O2)O1 (stereo not given in full)	0.383	1.11	0.926	0.821	0.413	0.0982	-0.262	1.23	0.485	0.86 (inactive)	0.205	-0.0671 (inactive)	-1.07 (inactive)	-0.438 (inactive)	-0.178 (inactive)	0.865	-0.152	0.519	0.745	0.608
